Measurements as given in PubChem BioAssay (Tox21).
Results filed as inconclusive are left out. Calls of active or inactive are those of the source. Unless noted, calls follow the shape of the dose curve; as a rule, active = well fitted curve in the direction sought with a large enough effect in the repeat runs; inconclusive = weak or mixed curves; inactive = no such curve, though single readings can be large; an effect the other way counts as inactive or inconclusive.

Assays:
[1] = qHTS RealTime-Glo MT Cell Viability Assay in HEK293 cells - 0 hour (AID 1224880); also: top concentration of the series differs between compounds; nearly all actives have a fitted effect of over 45% in size
Outline: (§1)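 Luminescence readout at each listed time point; HEK293, 600 cells/well, RealTime-Glo MT reagent added with cells; compounds pinned (23 nL in DMSO) after 5 h at 37 C; continuous culture at 37 C.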

[2] = A CellTox Green Cytotoxicity Assay to monitor cytotoxicity in HEK293 cells - 32 hour (AID 1224881); also: nearly all actives have a fitted effect of over 40% in size; also: potency is read from the fitted curve at half-maximal effect
Outline: (§2)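 Read-out: fluorescence of a cell-impermeant cyanine dye staining DNA of dead cells, proportional to cytotoxicity. HEK293, 600 cells/well with reagent, compound (23 nL DMSO) added after 5 h; reads at 0, 8, 16, 24, 32, 40 h.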

[3] = A CellTox Green Cytotoxicity Assay to monitor cytotoxicity in HepG2 cells - 0 hour (AID 1224882); also: nearly all actives have a fitted effect of over 35% in size; also: potency is read from the fitted curve at half-maximal effect
Outline: (§3)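 HepG2, 600 cells/well premixed w/ CellTox Green; 5 h settle, 37 C/5% CO2; pintool cpd add (DMSO); 37 C, 40 h; fluorescence read at 0, 8, 16, 24, 32, 40 h.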

[4] = A CellTox Green Cytotoxicity Assay to monitor cytotoxicity in HepG2 cells - 32 hour (AID 1224883); also: nearly all actives have a fitted effect of over 50% in size; also: potency is read from the fitted curve at half-maximal effect
Outline: as §3

[5] = A CellTox Green Cytotoxicity Assay to monitor cytotoxicity in HEK293 cells - 8 hour (AID 1224884); also: nearly all actives have a fitted effect of over 35% in size; also: potency is read from the fitted curve at half-maximal effect
Outline: as §2

[6] = qHTS RealTime-Glo MT Cell Viability Assay in HepG2 cells - 16 hour (AID 1224885); also: nearly all actives have a fitted effect of over 50% in size
Outline: (§4)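 qHTS, HepG2, 600 cells/well, RealTime-Glo (NanoLuc + prosubstrate) added with cells; 5 h preincubation; DMSO compound addition; 37 C; luminescence at 0/8/16/24/32/40 h.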

[7] = qHTS RealTime-Glo MT Cell Viability Assay in HEK293 cells - 24 hour (AID 1224886); also: nearly all actives have a fitted effect of over 50% in size; also: potency is read from the fitted curve at half-maximal effect
Outline: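 Assay medium contained NanoLuc luciferase plus cell-permeant prosubstrate, added with HEK293 cells at 600 cells/well. After 5 h at 37 C/5% CO2 compounds were added; plates stayed at 37 C for 40 h with serial luminescence reads.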

[8] = qHTS RealTime-Glo MT Cell Viability Assay in HEK293 cells - 8 hour (AID 1224887); also: nearly all actives have a fitted effect of over 50% in size; also: potency is read from the fitted curve at half-maximal effect
Outline: as §1

[9] = A CellTox Green Cytotoxicity Assay to monitor cytotoxicity in HEK293 cells - 16 hour (AID 1224888); also: nearly all actives have a fitted effect of over 35% in size; also: potency is read from the fitted curve at half-maximal effect
Outline: as §2

[10] = qHTS RealTime-Glo MT Cell Viability Assay in HepG2 cells - 0 hour (AID 1224889); also: nearly all actives have a fitted effect of over 50% in size
Outline: as §4

[11] = A CellTox Green Cytotoxicity Assay to monitor cytotoxicity in HepG2 cells - 8 hour (AID 1224890); also: nearly all actives have a fitted effect of over 45% in size; also: potency is read from the fitted curve at half-maximal effect
Outline: as §3

[12] = qHTS assay to identify small molecule antagonists of the estrogen receptor alpha (ER-alpha) signaling pathway using the BG1 cell line in the presence of 0.1 nM 17-beta-estradiol - cell viability counter screen (AID 1259241); also: nearly all actives have a fitted effect of over 40% in size
Outline: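 VM7Luc4E2 cells (endogenous full-length ER-alpha, 4xERE-luciferase), cultured 5 days in charcoal-stripped serum, exposed to compounds with 0.1 nM 17beta-estradiol (final) for 22 hr at 37C. Viability read in same wells as live-cell protease fluorescence after 30 min.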

[13] = qHTS assay to identify small molecule antagonists of the androgen receptor (AR) signaling pathway using the MDA cell line in the presence of 0.5 nM R1881 - cell viability counter screen (AID 1259242); also: nearly all actives have a fitted effect of over 45% in size
Outline: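 Live-cell protease fluorescence, CellTiter-Fluor, 30 min at 37C. Cells: MDA-kb2, 3,000/well, preincubated 5 hr. Compounds plus 0.5 nM R1881 final, 16 hr, 37C, 0% CO2.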

[14] = qHTS assay to identify small molecule HDAC inhibitors (AID 1259364);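 also: wild-type HCT-116 cells with endogenous class I/II HDAC activity; top concentration of the series differs between compounds; nearly all actives have a fitted effect of over 45% in size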
Outline: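 HCT-116 (wild type), 1,500 cells/well, overnight; compound 2 hr 37C 5% CO2; HDAC-Glo I/II reagent 30 min RT; luminescence readout.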

[15] = qHTS assay to identify small molecule antagonists of the sonic hedgehog signaling (Shh) pathway - cell viability counter screen (AID 1259367); also: nearly all actives have a fitted effect of over 55% in size; also: potency is read from the fitted curve at half-maximal effect
Outline: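 Viability was read by CellTiter-Fluor fluorescence in the same wells, reagent added 23 hr into compound treatment and incubated 1 hr at 37C. The 3T3 Gli1-Luc reporter cells (2,000/well) received conditioned medium after compound and ran 24 hr.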

[16] = qHTS assay to identify small molecule phospholipidosis (PLD) inducers (AID 1259344; active = well fitted curve in the direction sought with a large enough effect; an effect the other way counts as inactive or inconclusive)
Outline: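 Phospholipid accumulation was scored by imaging: fixed, Hoechst-counterstained HepG2 cells stained with LipidTOX Red after 24 h compound exposure at 37 C. Read-outs were pit count and pit intensity per well or per cell, with amiodarone and DMSO controls.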

[17] = qHTS assay to identify small molecule HDAC inhibitors - cell viability counter screen (AID 1259365)
Outline: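 Wild-type HCT-116 cells, 1,500/well, cultured overnight, then compound-treated 2 h at 37 C. Viability measured as ATP luminescence with CellTiter-Glo after 30 min at room temperature.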

[18] = target: Estrogen receptor (Homo sapiens) (UniProt P03372); test: qHTS assay to identify small molecule antagonists of the estrogen receptor alpha (ER-alpha) signaling pathway using the BG1 cell line in the presence of 0.1 nM 17-beta-estradiol (AID 1259244); also: nearly all actives have a fitted effect of over 50% in size
Chain of Estrogen receptor (Homo sapiens) (P03372 whole entry, looked up): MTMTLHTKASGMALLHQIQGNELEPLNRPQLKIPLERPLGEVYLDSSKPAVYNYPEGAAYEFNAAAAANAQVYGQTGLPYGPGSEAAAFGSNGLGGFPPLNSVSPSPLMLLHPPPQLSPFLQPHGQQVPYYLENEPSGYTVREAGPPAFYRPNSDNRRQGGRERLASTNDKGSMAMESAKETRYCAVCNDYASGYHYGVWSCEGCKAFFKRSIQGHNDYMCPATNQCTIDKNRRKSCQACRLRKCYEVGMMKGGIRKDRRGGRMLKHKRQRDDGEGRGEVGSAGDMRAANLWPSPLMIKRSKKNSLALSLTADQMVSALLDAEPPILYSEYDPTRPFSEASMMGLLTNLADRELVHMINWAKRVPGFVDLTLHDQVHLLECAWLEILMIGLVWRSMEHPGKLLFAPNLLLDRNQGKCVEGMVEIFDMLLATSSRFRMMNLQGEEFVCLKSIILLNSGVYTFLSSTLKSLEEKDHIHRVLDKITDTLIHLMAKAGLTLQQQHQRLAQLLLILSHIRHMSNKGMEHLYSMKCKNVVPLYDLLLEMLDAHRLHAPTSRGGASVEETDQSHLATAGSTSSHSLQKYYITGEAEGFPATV
Outline: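 Luminescence after ONE-Glo (30 min, room temperature) measured ERE-luciferase activity in VM7Luc4E2 cells treated 22 h with compound and 0.1 nM final 17beta-estradiol as stimulator.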

[19] = qHTS assay to identify small molecule agonists of the sonic hedgehog signaling (Shh) pathway - cell viability counter screen (AID 1259366); also: nearly all actives have a fitted effect of over 50% in size
Outline: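 NIH/3T3-derived Gli1-Luc reporter cells, 2,000 per well, received compound after 4 h and were treated about 23 h at 37C. Viability measured in the same wells by CellTiter-Fluor fluorescence after 1 h.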

[20] = target: Androgen receptor (Homo sapiens) (UniProt P10275); test: qHTS assay to identify small molecule antagonists of the androgen receptor (AR) signaling pathway using the MDA cell line in the presence of 0.5 nM R1881 (AID 1259243); also: nearly all actives have a fitted effect of over 50% in size
Chain of Androgen receptor (Homo sapiens) (P10275 whole entry, looked up): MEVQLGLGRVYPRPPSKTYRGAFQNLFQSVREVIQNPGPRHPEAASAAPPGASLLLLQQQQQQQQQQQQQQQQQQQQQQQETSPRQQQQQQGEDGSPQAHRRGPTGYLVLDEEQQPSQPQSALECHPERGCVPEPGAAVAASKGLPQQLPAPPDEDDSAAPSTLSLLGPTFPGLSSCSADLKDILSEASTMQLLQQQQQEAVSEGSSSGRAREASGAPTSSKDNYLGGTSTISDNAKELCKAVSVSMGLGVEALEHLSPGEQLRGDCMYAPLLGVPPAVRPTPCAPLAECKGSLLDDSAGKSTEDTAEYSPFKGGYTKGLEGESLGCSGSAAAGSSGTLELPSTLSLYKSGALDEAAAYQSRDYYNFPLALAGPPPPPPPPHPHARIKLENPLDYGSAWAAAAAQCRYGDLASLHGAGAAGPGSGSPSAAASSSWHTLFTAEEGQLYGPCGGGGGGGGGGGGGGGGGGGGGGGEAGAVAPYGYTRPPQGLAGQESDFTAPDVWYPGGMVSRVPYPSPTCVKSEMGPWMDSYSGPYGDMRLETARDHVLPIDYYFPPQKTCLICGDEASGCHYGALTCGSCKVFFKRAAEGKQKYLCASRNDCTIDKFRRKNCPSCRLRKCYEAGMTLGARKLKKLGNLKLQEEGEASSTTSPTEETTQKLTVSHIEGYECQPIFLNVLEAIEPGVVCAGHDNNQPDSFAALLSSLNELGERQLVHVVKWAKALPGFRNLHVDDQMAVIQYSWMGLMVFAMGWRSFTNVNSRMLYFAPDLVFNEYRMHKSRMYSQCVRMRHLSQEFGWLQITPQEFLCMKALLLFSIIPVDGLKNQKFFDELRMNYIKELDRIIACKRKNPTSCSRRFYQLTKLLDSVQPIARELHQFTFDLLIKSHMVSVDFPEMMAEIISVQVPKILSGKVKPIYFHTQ
Outline: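 MDA-kb2, MMTV-luc (AR/GR elements); 3,000 cells/well; cpd + 0.5 nM R1881 final; 16 hr 37C, 0% CO2; ONE-Glo 30 min RT; luminescence.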

Measured: Potency

Sc1nc(S)nc(S)n1
not listed: [16] | [17] | [18] | [19] | [20]
inactive: all other assays above

Nc1nc(Cl)nc2c1ncn2[C@H]1C[C@H](O)[C@@H](CO)O1
not listed: [8] | [18] | [19] | [20]
inactive: all other assays above

Cc1cc(C)c(C)c(O)c1
not listed: [10] | [16] | [20]
inactive: all other assays above

CC(C)CCCCCCCOC(=O)c1ccc(C(=O)OCCCCCCCC(C)C)c(C(=O)OCCCCCCCC(C)C)c1
active: [15] 42.6 µM
not listed: [16] | [18] | [20]
inactive: all other assays above

O=[N+]([O-])c1ccccc1CCO
not listed: [16] | [18] | [20]
inactive: all other assays above

Cc1nc(C)c(C)nc1C
not listed: [8] | [16] | [18]
inactive: all other assays above

CC(C)=CCC[C@H](C)CCO
not listed: [11] | [16] | [20]
inactive: all other assays above

CC(Cc1ccccc1)(NC(=O)CN)c1ccccc1 (stereo not given)
not listed: [10] | [20]
inactive: all other assays above

CCCCCCCCNC
not listed: [10] | [16] | [17] | [18] | [20]
inactive: all other assays above

CC(C)NC(=O)c1ccccc1N
not listed: [16] | [17] | [18] | [20]
inactive: all other assays above

O=C(OC1C[C@H]2CC[C@@H](C1)[N+]21CCCC1)C(O)(c1ccccc1)c1ccccc1 (stereo not given in full)
not listed: [8] | [17] | [18]
inactive: all other assays above

Nc1cccc2c(=O)[nH][nH]c(=O)c12
not listed: [8] | [16] | [20]
inactive: all other assays above

C=CC(=O)OCCCCCCCCCC
not listed: [8] | [16] | [20]
inactive: all other assays above

CC(C)(O)C(=O)O
not listed: [16] | [17] | [18] | [19] | [20]
inactive: all other assays above

O=S(=O)(O)c1cc(Cl)c(Cl)cc1Cl
not listed: [10] | [16]
inactive: all other assays above

O=C1OC(=O)C2CC=CCC12 (stereo not given)
not listed: [10] | [16] | [19] | [20]
inactive: all other assays above

Nc1ncnc2c1ncn2[C@@H]1O[C@H](CO)[C@@H](O)[C@H]1O
not listed: [8] | [12] | [17] | [18] | [20]
inactive: all other assays above

C=CC(O)CCCCC (stereo not given)
not listed: [10] | [16] | [18] | [20]
inactive: all other assays above

Clc1cc(Cl)c2c(c1)N=C1CCCCCN1C2
active: [7] 19 µM
not listed: [8] | [14] | [16] | [18] | [20]
inactive: all other assays above

NC(=O)c1ccccc1C(N)=O
active: [2] 49.2 µM | [3] 49.2 µM | [4] 55.2 µM | [5] 49.2 µM | [7] 34.8 µM | [9] 49.2 µM | [11] 49.2 µM
not listed: [8] | [12] | [16] | [17] | [19]
inactive: all other assays above

S=c1[nH][nH]c(=S)s1
not listed: [7] | [10] | [16] | [17] | [18] | [20]
inactive: all other assays above

CCOC(=O)CC(O)(CC(=O)OCC)C(=O)OCC
not listed: [7] | [16] | [20]
inactive: all other assays above

N#C[C@@H]1CC(F)(F)CN1C(=O)CNC1CC2CCC(C1)N2c1ncccn1 (stereo not given in full)
not listed: [7] | [10] | [16] | [19]
inactive: all other assays above

Cc1c(Cl)cccc1[N+](=O)[O-]
not listed: [7] | [10] | [16] | [18] | [20]
inactive: all other assays above

CCOc1ccccc1O
not listed: [7] | [16] | [18] | [20]
inactive: all other assays above

N#Cc1ccc(CC(=O)c2cccc(C(F)(F)F)c2)cc1
not listed: [7] | [8] | [16] | [18] | [20]
inactive: all other assays above

CC(=O)Nc1ccccc1O
not listed: [7] | [10] | [16] | [18] | [20]
inactive: all other assays above

O=C(OCCCCCOC(=O)c1ccccc1)c1ccccc1
not listed: [7] | [8] | [16] | [20]
inactive: all other assays above

COC(=O)C(C)(C)C
not listed: [7] | [16] | [18] | [20]
inactive: all other assays above

COc1ccnc2c1CCCCC2S(=O)c1nc2ccccc2[nH]1 (stereo not given)
active: [7] 6.01 µM | [8] 8.49 µM
not listed: [6] | [16] | [20]
inactive: all other assays above

CO[C@@H]1[C@@H](O[C@@H]2O[C@H](C)[C@@H](O[C@H]3C[C@@](C)(O)[C@@H](O)[C@H](C)O3)[C@H](N(C)C)[C@H]2O)[C@@H](CC=O)C[C@@H](C)[C@@H](O[C@@H]2CC[C@H](N(C)C)[C@@H](C)O2)/C=C/C=C/C[C@@H](C)OC(=O)C[C@H]1OC(C)=O
not listed: [6] | [16] | [20]
inactive: all other assays above
